# PubChem BioAssay AID588492 (Sanford-Burnham Center for Chemical Genomics, 2011)
# Among all 360,000 compounds or so, about 2,300 (0.64%) were called active. Shown is part of a subset that was picked to be rich in actives. Values without a mark were called inactive.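 How the source made its calls: active means compounds giving at least 50% protection of heart cells from peroxide-induced death in the single-dose screen, raw or plate-pattern-corrected value; inactive means the rest.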
# Experiment: H9c2 cardiomyocyte survival under peroxide injury – uHTS, H9c2 cells, ATPLite luminescence, primary screen (AID 588492);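 further: 0% = DMSO wells with peroxide and 100% = DMSO wells without peroxide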
# Conditions: H9c2 cardiomyocytes, 2 h, at 20 µM, hits give high values
row,Compound,protection from H2O2 cell death
1,CCOc1cccc(-c2nn3c(-c4ccccn4)nnc3s2)c1,68% (active)
2,Oc1ccc(Br)cc1C=Nc1ccc2[nH]ncc2c1,63.8% (active)
3,CCOc1cc(NS(=O)(=O)c2ccc(OC)cc2)c(OCC)cc1NC(C)=O,-4%
4,O=C(CCCCO)c1ccc(O)c(Cl)c1,15.5%
5,COc1ccc(-c2[nH]ncc2/C=N/NC(=O)c2cc(Br)ccc2O)c(OC)c1,3.5%
6,O=C(CSc1ncn[nH]1)Nc1nc2c(F)c(F)c(F)cc2s1,-1.5%
7,CCc1ccc(-c2nc(SCC(=O)NC3CCCC3)n[nH]2)cc1,-11.6%
8,CCOC(=O)N1CCN(C(c2cccnc2)c2ccc3cccnc3c2O)CC1 (stereo not given),69.3% (active)
9,O=C(NCc1cccs1)C(=O)NCC1OCCCN1S(=O)(=O)c1ccc(F)cc1 (stereo not given),6%
10,CCNC(=O)C1(C)CCCN(Cc2noc(-c3ccccc3OC)n2)C1 (stereo not given),-1.9%
11,Cc1c(Cl)c([N+](=O)[O-])nn1CCCC(=O)NC(C)c1ccccc1 (stereo not given),5.3%
12,C/C(=N\NC(=O)c1cccc([N+](=O)[O-])c1)c1cccnc1,9.5%
13,CN(C(=O)c1ccccn1)c1nnc(-c2ccccn2)s1,-5.5%
14,COc1ccc(NC(=O)CN(C)C(=O)CC2CCCCC2)cc1,0.1%
15,Cc1ccc2cc(/C=N/NC(=O)[C@@H]3CCCN3)c(Cl)nc2c1,14%
16,O=C(CSC1=Nc2ccccc2C2=NC(c3ccccc3)C(=O)N12)NCC1CCCO1 (stereo not given),29.7%
17,CC(OC(=O)CNC(=O)c1cccc(F)c1)C(=O)NC1CCCCC1C (stereo not given),2%
18,COc1ccc(CNC(=O)c2ccc(NS(=O)(=O)c3ccc4[nH]c(=O)[nH]c4c3)cc2)cc1OC,0.1%
19,COc1ccccc1C(=O)C(O)c1ccccc1OC (stereo not given),1.8%
20,Cc1ccc(S(=O)(=O)Oc2ccc(/C=N/NC(=O)c3ccncc3)cc2)cc1,2.7%
21,COc1ccc(N2C(=O)CNC2=S)cc1,5.9%
22,Cc1cc2c(cc1S(=O)(=O)CCC(=O)NCc1ccccc1)OCC(=O)N2,2.9%
23,CC(Oc1ccc(Cl)cc1)C(=O)OCC(=O)Nc1ncc(Cl)cc1Cl (stereo not given),7.1%

row,Compound,protection from H2O2 cell death
1,COc1ccc(/C=C2/S/C(=N/N=C3\CC4CCC3(C)C4(C)C)NC2=O)cc1 (stereo not given),-7.9%
2,CCOC(=O)c1nc(Nc2ccc(C(=O)OC)cc2)c2ccccc2n1,50.6% (active)
3,CCCn1c(N)c(C(=O)CSc2nnc(-c3cccnc3)n2-c2ccc(C)cc2C)c(=O)[nH]c1=O,22.9%
4,CN=c1scc(-c2cc(OC)ccc2OC)n1/N=C/c1c(C)[nH]c2ccccc12,0.4%
5,CCc1cc(=O)oc2cc(OCC(=O)N3CCCc4ccccc43)ccc12,22.6%
6,COc1ccc(S(=O)(=O)N2CCN(CC(=O)NCC3(N4CCOCC4)CCCCC3)CC2)cc1,3%
7,Cc1cc(NC(=O)OC(C)C)ccc1-c1ccc(NC(=O)OC(C)C)cc1C,0.3%
8,Cn1nnnc1-c1cc(Cl)cc(Cl)c1,-2.9%
9,Nc1ccc2nc3c(=O)[nH]c(=S)[nH]c3nc2c1,-6.1%
10,O=C(COc1ccccc1O)NC1CCCC1,-0.6%
11,O=C(CN1C(=O)NC2(CCCCCCC2)C1=O)NCc1ccc(F)cc1,-8.5%
12,CCn1c(/C=N/NC(=O)c2ccc(OC)cc2)nc2ccccc21,50.7% (active)
13,CCN1CCN(C(c2cccnc2)c2cc(Cl)c3cccnc3c2O)CC1 (stereo not given),64% (active)
14,CCCCNc1ccc(C(=O)Nc2cccc(C)n2)cc1[N+](=O)[O-],-6%
15,O=C(CCS(=O)(=O)Cc1ccccc1)Nc1ccc2c(c1)OCCO2,0.6%
16,COc1ccc(NC(=O)CN(C)C(=O)c2cc(C)oc2C)cc1,-3.2%
17,Cn1c(C(=O)NCCc2ccsc2)cc2c(=O)n(C)c3ccccc3c21,96.5% (active)
18,O=C(Cc1ccccc1)N/N=C/c1ccc(Cl)cc1Cl,-15.4%
19,Cc1ccc(CNS(=O)(=O)c2ccc3c(c2)N(C)CCO3)cc1,-9.1%
20,O=C(NN=Cc1ccc2c(c1)CCC2)c1ccccc1O,-17.8%
21,CCOc1cc(N2CCOCC2)c(OCC)cc1NC(=O)COc1cccc2cccnc12,50.1% (active)
22,COc1ccc(Cl)cc1S(=O)(=O)N1CCN(CC(=O)C(C)(C)C)CC1,-8.8%
23,COC(=O)c1ccc(C(NC(=O)OCc2ccccc2)/C(C)=C/[C@@H](C)C(=O)NCc2ccc(OC)c(OC)c2)cc1 (stereo not given in full),52% (active)

row,Compound,protection from H2O2 cell death
1,O=C(N/N=C/c1sc(N2CCCCC2)nc1-c1cccs1)c1cccnc1,56.3% (active)
2,c1ccc(C(=NNc2nc3ccccc3s2)c2ccccn2)cc1,51.5% (active)
3,O=C(CCc1ccc(O)cc1)NN=Cc1cc(Br)ccc1O,41.5%
4,CCOC(=O)c1[nH]cnc1C(=O)NC1CCCCC1,5.2%
5,CCCn1c(SCC(=O)Nc2ccc(C)c(S(=O)(=O)N3CCOCC3)c2)n[nH]c1=O,6.6%
6,Cc1ccc(NC(=O)Cn2cccc2C2=NC(c3ccccc3)CO2)c(C)c1 (stereo not given),-6.9%
7,COc1ccc([C@H]2N[C@]3(CCCN(CC4CCCCC4)C3=O)[C@H]3C(=O)N(C)C(=O)[C@@H]23)cc1,5.5%
8,CCCc1c(C)nc2scc(-c3ccc(Cl)cc3)n2c1=O,-0.2%
9,COc1cccc(/C=C(/CC(=O)Nc2ccc(N3CCOCC3)cc2)c2nc3ccccc3s2)c1,-4.6%
10,CN(Cc1ccccc1F)c1cc2c(c3c1ccn3C)C1CCC2O1 (stereo not given),-4.4%
11,COCCNc1nc(-c2ccccc2)nc2c1oc1ccccc12,1.8%
12,Cn1c2c(c(=O)n(C)c1=O)C(c1ccc(O)cc1)Nc1ccccc1O2 (stereo not given),2.1%
13,Cc1nc2c(-c3ccc(F)cc3)c(C)nn2c(C)c1CCC(=O)NCc1ccco1,2.6%
14,O=C(Oc1cccc(N2C(=O)C3C4c5ccccc5C(c5ccccc54)C3C2=O)c1)c1ccco1 (stereo not given),-6.6%
15,Cc1ccccc1NC(=O)COc1cccc2c1CCNC2=O,70.7% (active)
16,CC12CCC(=O)N1C(C(=O)Nc1ccc(F)c(F)c1F)CS2 (stereo not given),0.6%
17,O=C(Nc1cccc(-c2nc3ccccc3[nH]2)c1)c1ccc(C(=O)Nc2cccc(-c3nc4ccccc4[nH]3)c2)cc1,49.1% (active)
18,COc1ccccc1N(C)S(=O)(=O)c1ccc(Cl)c(C(=O)Nc2ccncc2)c1,-8.6%
19,O=C(NCc1ccco1)c1cc(-c2cccnc2)nc2ccc(Cl)cc12,74% (active)
20,Cc1[nH]n(-c2cccc(Cl)c2)c(=O)c1/C=N/n1c(C)nc2ccccc2c1=O,50.4% (active)
21,COc1ccc(NS(=O)(=O)c2ccc(C)c(C(=O)NCC(c3cccs3)N3CCOCC3)c2)cc1 (stereo not given),-1.3%
22,COc1ccc(CCNC(=O)CCn2c(=O)c3ccccc3n(CC(=O)NCC3CCCO3)c2=O)cc1OC (stereo not given),7.8%
23,O=C(COC(=O)c1cccc(Cl)c1)NC1CCCCCCC1,-3.2%

row,Compound,protection from H2O2 cell death
1,Cn1cccc1C(=O)NC(=O)COC(=O)Cc1coc2ccc3ccccc3c12,-3.6%
2,CCOc1cc(N2CCOCC2)c(OCC)cc1NC(=O)COC(=O)[C@H](Cc1c[nH]c2ccccc12)NC(C)=O,10.2%
3,CCOc1cccc(-c2nnc(SCC(=O)NC3CC3)n2C)c1,-1.8%
4,CCOCCCNC(=O)C(NC(=O)c1ccc(=O)[nH]c1)c1ccc(Cl)cc1 (stereo not given),-7.9%
5,O=C(OCc1nnc(-c2ccccc2)o1)c1cc(=O)[nH]c2ccccc12,3.9%
6,COc1cc(N=Cc2c(O)[nH]c3ccccc23)cc(OC)c1OC,69.8% (active)
7,COc1ccc(S(=O)(=O)N2CCN(C(=S)NCC3CCCO3)CC2)cc1OC (stereo not given),-4.4%
8,CCn1c(SC(C)C(=O)Nc2ccc(N3CCOCC3)cc2)nnc1-c1ccco1 (stereo not given),-3.9%
9,CCCCC(=O)NC(c1ccc(OC)c(OC)c1)c1ccc2cccnc2c1O (stereo not given),36.9%
10,CC(C)c1nnc(NC(=O)C2CC(=O)N(CCc3ccc(F)cc3)C2)s1 (stereo not given),-4.8%
11,O=C(Nc1nnc(-c2ccccc2)o1)c1cccc(S(=O)(=O)N2CCOCC2)c1,10.2%
12,Cc1ccccc1N(C(=O)CNC(=O)c1cccs1)C(C(=O)NC1CCCC1)c1ccncc1 (stereo not given),1.9%
13,CCc1ccc2c(c1)cc(CN(C(=S)Nc1ccccc1Cl)C1CC1)c1nnnn12,-3.2%
14,Cc1cccc(C)c1NC(=O)CNC(=O)c1ccc2c(c1)OCCO2,0.8%
15,Cc1ccc(/C=N/NC(=O)CSc2nc3ccccc3o2)cc1,-4.4%
16,C=CCn1c(-c2ccc(Cl)cc2)ccc(C#N)c1=O,-10%
17,CCSc1nnc(SCC(=O)NNC(=O)c2ccccc2F)s1,-2.9%
18,CN(C)S(=O)(=O)c1ccc(NC(=O)COC(=O)Cn2[nH]c(=O)c3ccccc3c2=O)cc1,72.5% (active)
19,CCN(CC)c1ccc(C(=O)NNC(=O)CCc2nc3ccccc3c(=O)[nH]2)cc1,56.2% (active)
20,CN(Cc1c(F)cccc1Cl)C(=O)COC(=O)Cn1cnc2ccccc2c1=O,-4%
21,Nc1scc(-c2ccncc2)c1Cl,-2.7%
